The source made the active and inactive calls. Unless noted, no rule for the calls is given here.

The values below come from PubChem BioAssay.

In test [1] the test system is XIP peptide (Xip251-270) binding. Nature of the test: small-molecule binders of XIP peptide, primary screen, biochemical, small-molecule microarray, fluorescence 635/667 nm, 0.1 µg/mL protein (AID 1182). Conditions: fluorescent protein binding, 635 nm, higher = more signal, called active from +8 up or from −8 down.
The test system of a further test is XIP peptide (Xip251-270). Nature of the test: small-molecule binders of XIP peptide, primary screen, biochemical, small-molecule microarray, fluorescence 635/667 nm, 0.5 µg/mL protein (AID 1183). Conditions: small-molecule microarray binding, fluorescence 635 nm; higher = more signal.
Test [2] in a line: Plasmodium falciparum growth inhibition, primary screen, strain 3D7, DAPI fluorescence, 100 nL (AID 1184).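 Also: parasites grown inside human red blood cells in medium with human serum.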 Conditions: P. falciparum 3D7 growth, 3 d, higher = more signal.
In test [3] the target is Homeobox protein Hox-A13 (Mus musculus) (UniProt Q62424). Put plainly: inhibitors of HoxA13-DNA binding, primary screen, biochemical, fluorescence polarization, labeled oligonucleotide (AID 1185). Conditions: 15 min, higher = more signal, called active from +8 up or from −8 down. In general terms: In fluorescence polarisation assays a small probe gives low polarisation when free and higher when bound to something large.

The nature of test [4]: inhibitors of hydroxyurea-induced Chk1 phosphorylation, primary screen, imaging, HeLa, phospho-Chk1 antibody, percent positive cells (AID 1186). As to conditions: hydroxyurea-induced phospho-Chk1 immunofluorescence imaging, higher = more signal.
Test [5] can be described thus: inhibitors of hydroxyurea-induced Chk1 phosphorylation, primary screen, imaging, HeLa, phospho-Chk1 nuclear intensity (AID 1187). As to conditions: hydroxyurea-induced phospho-Chk1 immunofluorescence imaging, higher = more signal.

Homeobox protein Hox-A13 (Mus musculus), sequence (Q62424 whole entry, looked up): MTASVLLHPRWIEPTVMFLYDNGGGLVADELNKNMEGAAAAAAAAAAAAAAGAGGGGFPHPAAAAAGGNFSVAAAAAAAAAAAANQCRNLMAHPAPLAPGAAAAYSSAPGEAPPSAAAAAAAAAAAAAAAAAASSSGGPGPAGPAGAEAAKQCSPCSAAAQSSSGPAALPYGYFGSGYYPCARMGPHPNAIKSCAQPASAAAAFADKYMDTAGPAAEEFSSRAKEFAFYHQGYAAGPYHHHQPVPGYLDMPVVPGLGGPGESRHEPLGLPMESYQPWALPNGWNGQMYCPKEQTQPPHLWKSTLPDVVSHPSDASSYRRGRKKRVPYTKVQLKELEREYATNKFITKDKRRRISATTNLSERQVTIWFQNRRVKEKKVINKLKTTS

As for `Cc1ccc(S[C@]2(C(=O)NCC(C)C)CC(=O)N(C(C)C)[C@@H]2c2ccc(CO)cc2I)cc1`, the figures for the composite z-score (in test [1]; with XIP peptide (Xip251-270)) were 0.708 (inactive) and 0.689, respectively. The z-score is -1.12 in test [2], -2.86 (inactive) in test [3], -0.187 (inactive) in test [4] and 0.023 (inactive) in test [5].
`CCCC=C(CCC)[C@@H](NC(=O)c1ccc(C(=O)OC)cc1)c1ccc(C(=O)OC)cc1`: the composite z-score is -0.0958 (inactive) in test [1] and -0.345 in the test on XIP peptide (Xip251-270). The z-score was -0.685 in test [2], -2.06 (inactive) in test [3], 0.151 (inactive) in test [4] and -0.745 (inactive) in test [5].
For `COc1ccc(CCNC(=O)[C@@H]2c3ccccc3C(=O)N(C(C)C)[C@H]2c2ccc(CO)cc2)cc1`, the composite z-score was -0.343 (inactive) in test [1] and -0.898 in the test on XIP peptide (Xip251-270). For the same compound, the z-score is 1.13 in test [2], -2.13 (inactive) in test [3], -0.182 (inactive) in test [4] and -0.238 (inactive) in test [5].
Take `CC(C)N1C(=O)[C@@]2(Cc3ccccc31)c1ccccc1C(=O)N(Cc1ccccc1C(F)(F)F)[C@H]2c1ccc(CO)cc1`: the figures for the composite z-score (in test [1]; in the test on XIP peptide (Xip251-270)) were -0.0547 (inactive) and 0.471, respectively. The z-score in test [2] was -0.35; in test [3], -0.791 (inactive); in test [4] it was 0.0153 (inactive); in test [5] it was -0.0497 (inactive).
In the case of `COc1ccc([Si](C)(C)[C@H]2[C@H](CC(=O)N(CCO)Cc3ccccc3)O[C@@]3(C(=O)N(c4ccccc4)c4ccccc43)[C@@H]2C)cc1`, the figures for the composite z-score (in test [1]; in the test with XIP peptide (Xip251-270)) were -0.372 (inactive) and 0.342, respectively. The z-score in test [2] is -2.62; in test [3], -5.46 (inactive); in test [4], -0.807 (inactive); in test [5], -0.763 (inactive).
`C=CCNC(=O)[C@H]1[C@@H]2C(=O)O[C@@H](c3ccccc3)[C@@H](c3ccccc3)N2[C@@H](c2ccc(OCCO)cc2)[C@]12C(=O)N(C(=O)OCCOC)c1ccc(C#CCC(C(=O)OC)C(=O)OC)cc12`: the figures for the composite z-score (in test [1]; in the test on XIP peptide (Xip251-270)) were 0.275 (inactive) and 0.734, respectively. The z-score in test [2] is -1.82; in test [3], -0.253 (inactive); in test [4] it was 0.338 (inactive); in test [5], 0.475 (inactive).
As for `Cc1ccc(S[C@]2(C(=O)NCc3ccccc3)CC(=O)N(Cc3ccccc3Cl)[C@@H]2c2ccc(CO)cc2)cc1`, the figures for the composite z-score (in test [1]; in the test with XIP peptide (Xip251-270)) were 1.65 (inactive) and 0.825, respectively. In addition, the z-score in test [2] is -1.2; in test [3], -2.65 (inactive); in test [4], 0.172 (inactive); in test [5], 0.622 (inactive).
With `CCCN1C(=O)[C@@]2(c3ccc([N+](=O)[O-])cc3)CC(=O)N(C3CCCCC3)[C@@H]2c2ccc(CO)cc21`, the composite z-score was -0.403 (inactive) in test [1] and 0.107 in the test with XIP peptide (Xip251-270). For the same compound, the z-score in test [2] is 0.069; in test [3], -1.26 (inactive); in test [4] it was 0.257 (inactive); in test [5] it was 0.105 (inactive).
Consider `COC(=O)c1c2oc(c1C(=O)OC)C(=O)N[C@H](Cc1ccccc1)Cn1cc(nn1)C1(CCCCC1)NC(=O)N[C@H](CO)CC2`, for which the values for the composite z-score (in test [1]; in the test on XIP peptide (Xip251-270)) were 0.772 (inactive) and -0.652, respectively. Also, the z-score was 0.764 in test [2], -3.34 (inactive) in test [3], -0.0529 (inactive) in test [4] and -0.669 (inactive) in test [5].
In the case of `C#CCN(C(=O)OC(C)(C)C)[C@H](CO)c1ccccc1`, the composite z-score in test [1] is -0.235 (inactive); with XIP peptide (Xip251-270) it was -0.182. Also, the z-score is -0.333 in test [2], -3.85 (inactive) in test [3], -0.306 (inactive) in test [4] and -0.368 (inactive) in test [5].
Take `O=C1OCCC/C=C\[C@H]2OC34C=CCN(Cc5ccccc5)C(=O)[C@H]3N(CCO)C(=O)[C@@H]4C12` (stereo not given in full): the figures for the composite z-score (in test [1]; in the test with XIP peptide (Xip251-270)) were 1.68 (inactive) and -0.0058, respectively. Besides, the z-score in test [2] is 0.499; in test [3], -5.69 (inactive); in test [4] it was -0.909 (inactive); in test [5] it was -0.375 (inactive).
Consider `NCCCCCCNC(=O)[C@@H]1C[C@@H]2C(=O)NCC(=O)N2[C@@H]1c1cccc(OCCO)c1`, for which the results for the composite z-score (in test [1]; in the test on XIP peptide (Xip251-270)) were 0.592 (inactive) and 0.354, respectively. The z-score in test [2] was 0.418; in test [3], -1.96 (inactive); in test [4] it was 0.13 (inactive); in test [5] it was 0.118 (inactive).
For `C=C(C(=O)CC[C@@H](OC(=O)c1ccccc1-c1ccccc1C(=O)O)c1ccc(CO)o1)C(C)C`, the composite z-score in test [1] was 0.525 (inactive); in the test with XIP peptide (Xip251-270), 0.434. The z-score is 1.88 in test [2], -5.42 (inactive) in test [3], 0.762 (inactive) in test [4] and 0.478 (inactive) in test [5].
As for `CO[C@H]1O[C@H](CO)[C@@H](OC(=O)Nc2cccc(F)c2)[C@H](OC(=O)Nc2ccc3c(c2)OCO3)[C@@H]1OC(=O)Nc1ccc2c(c1)OCO2`, the composite z-score was 0.968 (inactive) in test [1] and 0.894 in the test with XIP peptide (Xip251-270). The z-score in test [2] is -0.754; in test [3], -6.1 (inactive); in test [4], 0.223 (inactive); in test [5] it was 0.613 (inactive).
Take `C=C[C@H](OC)[C@@H](O)c1ccc(OC)c(O)c1`: the composite z-score in test [1] was -1.51 (inactive); in the test on XIP peptide (Xip251-270), 1.1. Also, the z-score in test [2] is -0.874; in test [3], -1.36 (inactive); in test [4], 0.171 (inactive); in test [5], 0.705 (inactive).
`CCCCN1CC=CC23O[C@@H]4/C=C\CCC(C)OC(=O)C4[C@H]2C(=O)N(CCO)[C@@H]3C1=O` (stereo not given in full): the composite z-score is 0.874 (inactive) in test [1] and -0.629 in the test with XIP peptide (Xip251-270). Moreover, the z-score in test [2] is -0.165; in test [3], -5.58 (inactive); in test [4], -0.967 (inactive); in test [5], -0.862 (inactive).
On to `CCCC1(C(=O)OC)C=C2C(=C(C(C)C)C(=O)C2C)CN1` (stereo not given), for which the composite z-score in test [1] is -0.275 (inactive); with XIP peptide (Xip251-270) it was -0.619. Further, the z-score in test [2] was 0.77; in test [3], -6.18 (inactive); in test [4], 0.493 (inactive); in test [5] it was 0.473 (inactive).
In the case of `C=CC[C@H](O)c1ccc(O)c(F)c1`, the composite z-score was -0.51 (inactive) in test [1] and 0.0085 in the test with XIP peptide (Xip251-270). In addition, the z-score is -0.418 in test [2], -1.51 (inactive) in test [3], -0.316 (inactive) in test [4] and -0.264 (inactive) in test [5].
In the case of `CCOC(=O)C[C@H]1[C@H](OC(=O)c2cc3ccccc3oc2=O)[C@@H](NC(=O)c2ccc(-c3ccccc3)cc2)c2cc(OCCCO)ccc2N1C(=O)Cc1ccc(OC)cc1`, the composite z-score in test [1] is 0.108 (inactive); in the test with XIP peptide (Xip251-270) it was 0.437. Also, the z-score in test [2] was -0.638; in test [3], -3.12 (inactive); in test [4] it was 0.105 (inactive); in test [5] it was -0.0512 (inactive).
As for `COc1ccc([Si](C)(C)[C@H]2[C@H](CC(=O)N3CCC[C@H]3CO)O[C@@]3(C(=O)N(Cc4cccc(N5CCCCC5=O)c4)c4ccccc43)[C@@H]2C)cc1`, the composite z-score in test [1] was 2.57 (inactive); in the test with XIP peptide (Xip251-270), 0.714. Moreover, the z-score is -1.33 in test [2], -3.23 (inactive) in test [3], -0.319 (inactive) in test [4] and 0.519 (inactive) in test [5].
Consider `CC(=O)NCCCC[C@@H]1NC(=O)[C@H]2C[C@@H](C(=O)O)[C@@H](c3cccc(OCCO)c3)N2C1=O`, for which the composite z-score was 1.31 (inactive) in test [1] and 0.806 in the test with XIP peptide (Xip251-270). Also, the z-score is -0.48 in test [2], -2.31 (inactive) in test [3], 0.165 (inactive) in test [4] and -0.347 (inactive) in test [5].
Regarding `CS(=O)(=O)CCOC(=O)C1=CC(CCCO)=CC(C2CC2)N(Cc2sc3ccccc3c2Cl)C=C1C(=O)OCCS(C)(=O)=O` (stereo not given), the composite z-score in test [1] is 1.05 (inactive); in the test on XIP peptide (Xip251-270) it was 0.257. The z-score in test [2] was -3.02; in test [3], -4.7 (inactive); in test [4], -0.207 (inactive); in test [5], -0.0474 (inactive).
Turning to `C=CCNC(=O)[C@H]1[C@@H]2C(=O)O[C@@H](c3ccccc3)[C@@H](c3ccccc3)N2[C@@H](c2ccc(O)cc2)[C@]12C(=O)N(C(=O)OCCOC)c1ccc(C#Cc3ccc(OC)cc3)cc12`, the results for the composite z-score (in test [1]; in the test with XIP peptide (Xip251-270)) were -0.184 (inactive) and 0.625, respectively. Besides, the z-score in test [2] was -0.812; in test [3], -1.16 (inactive); in test [4] it was 0.0708 (inactive); in test [5], 0.21 (inactive).
Turning to `C[N+](C)(C)CCCC[C@@H]1NC(=O)[C@H]2C[C@@H](C(=O)O)[C@@H](c3ccc(O)cc3)N2C1=O`, the composite z-score was 0.154 (inactive) in test [1] and 0.274 in the test with XIP peptide (Xip251-270). Besides, the z-score is 0.115 in test [2], -1.42 (inactive) in test [3], -0.349 (inactive) in test [4] and -0.313 (inactive) in test [5].
On to `O=C1O[C@H](c2ccccc2)[C@H](c2ccccc2)N2[C@H]1[C@@H](C(=O)N1CCCCCCC1)[C@]1(C(=O)Nc3ccc(C#CCCO)cc31)[C@H]2c1ccc(O)cc1`, for which the composite z-score is 4.41 (inactive) in test [1] and 0.976 with XIP peptide (Xip251-270). Moreover, the z-score in test [2] was -0.189; in test [3], 1.85 (inactive); in test [4], -0.323 (inactive); in test [5] it was -0.279 (inactive).
